Measured values from article PMC7862700, “An all-to-all approach to the identification of sequence-specific readers for epigenetic DNA modifications on cytosine”.

Assays:
Assay in all cases: DAPPL (digital affinity profiling via proximity ligation, sequencing); 10 mM Tris-HCl pH 7.5, 50 mM NaCl, 1 mM DTT, 4% glycerol, room temperature, 30 min; GST-TFs on glutathione beads, 16-mer random dsDNA library, 0.1% formaldehyde crosslink after washing; high values mean tight binding
FLI1 = molecular target: T1, FLI1 (Homo sapiens, UniProt Q01543 1-452); conditions: protein: recombinant; tags: N-terminal GST; dsDNA, one strand shown
T1 sequence: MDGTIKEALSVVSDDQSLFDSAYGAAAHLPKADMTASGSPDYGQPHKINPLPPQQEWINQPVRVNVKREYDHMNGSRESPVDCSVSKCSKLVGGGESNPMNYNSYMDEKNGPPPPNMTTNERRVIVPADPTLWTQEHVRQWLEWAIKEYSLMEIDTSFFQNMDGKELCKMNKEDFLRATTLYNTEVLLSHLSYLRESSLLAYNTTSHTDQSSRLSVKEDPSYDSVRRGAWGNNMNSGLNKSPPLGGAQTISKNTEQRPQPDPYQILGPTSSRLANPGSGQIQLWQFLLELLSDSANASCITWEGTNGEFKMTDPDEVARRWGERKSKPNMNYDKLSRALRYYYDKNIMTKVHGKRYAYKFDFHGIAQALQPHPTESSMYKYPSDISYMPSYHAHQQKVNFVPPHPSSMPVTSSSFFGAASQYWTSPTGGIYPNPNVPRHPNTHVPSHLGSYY
Outline: (§1)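 Beads coated with glutathione captured GST-fused human transcription factors that had been expressed in yeast, and the factors were then given DNA barcodes and pooled with a tag-only sample. The pools were incubated with 200 nmole of a random double-stranded 16-mer DNA library in Tris/NaCl/DTT/glycerol buffer for 30 min at room temperature, washed, crosslinked with 0.1% formaldehyde and proximity-ligated with BsaI/T4 ligase at 37 °C for 1 h. PCR amplification and Illumina NextSeq500 sequencing came last. Binding signal is each hexamer's read frequency for a factor divided by its frequency for the tag-only sample.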

ELK1 = molecular target: T2, ELK1 (Homo sapiens, UniProt P19419 1-428); conditions: protein: recombinant; tags: N-terminal GST; dsDNA, one strand shown
T2 sequence: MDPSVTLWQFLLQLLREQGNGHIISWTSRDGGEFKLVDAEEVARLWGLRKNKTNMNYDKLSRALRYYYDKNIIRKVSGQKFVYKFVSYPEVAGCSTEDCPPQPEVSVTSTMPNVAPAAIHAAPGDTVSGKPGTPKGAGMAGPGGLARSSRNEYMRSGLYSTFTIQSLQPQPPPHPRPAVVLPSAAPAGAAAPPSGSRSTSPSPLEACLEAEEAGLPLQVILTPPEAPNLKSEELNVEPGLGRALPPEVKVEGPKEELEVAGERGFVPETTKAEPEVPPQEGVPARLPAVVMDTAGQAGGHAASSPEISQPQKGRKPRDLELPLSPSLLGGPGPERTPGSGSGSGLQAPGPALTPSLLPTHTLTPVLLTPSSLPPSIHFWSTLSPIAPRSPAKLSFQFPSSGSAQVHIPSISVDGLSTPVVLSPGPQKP
Outline: as §1

GABPA = molecular target: T3, GABPA (Homo sapiens, UniProt Q06546 1-454); conditions: protein: recombinant; tags: N-terminal GST; dsDNA, one strand shown
T3 sequence: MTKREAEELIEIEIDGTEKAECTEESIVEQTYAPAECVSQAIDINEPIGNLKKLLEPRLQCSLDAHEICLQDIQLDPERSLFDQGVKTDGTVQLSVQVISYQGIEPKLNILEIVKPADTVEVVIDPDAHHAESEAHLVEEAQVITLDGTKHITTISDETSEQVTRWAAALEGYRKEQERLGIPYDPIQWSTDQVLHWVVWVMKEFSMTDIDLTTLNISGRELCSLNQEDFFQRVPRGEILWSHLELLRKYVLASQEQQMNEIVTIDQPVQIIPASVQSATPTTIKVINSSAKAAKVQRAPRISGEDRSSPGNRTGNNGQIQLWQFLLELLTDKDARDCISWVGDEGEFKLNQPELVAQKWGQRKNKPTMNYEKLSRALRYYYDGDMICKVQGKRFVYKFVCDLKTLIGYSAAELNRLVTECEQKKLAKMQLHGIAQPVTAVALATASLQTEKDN
Outline: as §1

ERG = molecular target: T4, ERG (Homo sapiens, UniProt P11308 1-479); conditions: protein: recombinant; tags: N-terminal GST; dsDNA, one strand shown
T4 sequence: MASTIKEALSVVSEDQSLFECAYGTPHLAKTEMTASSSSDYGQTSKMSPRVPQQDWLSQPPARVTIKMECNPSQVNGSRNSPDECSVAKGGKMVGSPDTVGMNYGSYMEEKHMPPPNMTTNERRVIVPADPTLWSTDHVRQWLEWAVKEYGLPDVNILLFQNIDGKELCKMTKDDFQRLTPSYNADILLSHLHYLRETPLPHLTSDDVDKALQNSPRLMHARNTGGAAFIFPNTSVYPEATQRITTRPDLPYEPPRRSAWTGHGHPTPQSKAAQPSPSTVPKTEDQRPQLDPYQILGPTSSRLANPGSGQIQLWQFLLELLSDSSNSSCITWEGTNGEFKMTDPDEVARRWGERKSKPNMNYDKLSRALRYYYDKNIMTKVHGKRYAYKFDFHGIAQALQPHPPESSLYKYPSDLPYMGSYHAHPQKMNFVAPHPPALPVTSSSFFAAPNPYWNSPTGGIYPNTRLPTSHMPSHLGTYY
Outline: as §1

ELF1 = ELF1 (Homo sapiens, UniProt P32519 1-619); conditions: protein: recombinant; tags: N-terminal GST; dsDNA, one strand shown
Outline: as §1

EHF = molecular target: T5, EHF (Homo sapiens, UniProt Q9NZC4 1-300); conditions: protein: recombinant; tags: N-terminal GST; dsDNA, one strand shown
T5 sequence: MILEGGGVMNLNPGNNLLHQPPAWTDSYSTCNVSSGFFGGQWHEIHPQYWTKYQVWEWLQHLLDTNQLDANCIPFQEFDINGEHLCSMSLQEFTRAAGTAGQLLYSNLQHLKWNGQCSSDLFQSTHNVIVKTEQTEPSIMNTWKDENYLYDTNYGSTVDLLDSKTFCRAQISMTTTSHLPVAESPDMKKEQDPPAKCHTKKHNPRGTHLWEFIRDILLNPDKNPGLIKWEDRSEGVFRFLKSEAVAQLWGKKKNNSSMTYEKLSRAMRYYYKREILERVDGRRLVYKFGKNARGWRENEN
Outline: as §1

SPI1 = SPI1 (Homo sapiens, UniProt P17947 1-270); conditions: protein: recombinant; tags: N-terminal GST; dsDNA, one strand shown
Outline: as §1

SPIB = SPIB (Homo sapiens, UniProt Q01892 1-262); conditions: protein: recombinant; tags: N-terminal GST; dsDNA, one strand shown
Outline: as §1

ELK3 = molecular target: T6, ELK3 (Homo sapiens, UniProt P41970 1-407); conditions: protein: recombinant; tags: N-terminal GST; dsDNA, one strand shown
T6 sequence: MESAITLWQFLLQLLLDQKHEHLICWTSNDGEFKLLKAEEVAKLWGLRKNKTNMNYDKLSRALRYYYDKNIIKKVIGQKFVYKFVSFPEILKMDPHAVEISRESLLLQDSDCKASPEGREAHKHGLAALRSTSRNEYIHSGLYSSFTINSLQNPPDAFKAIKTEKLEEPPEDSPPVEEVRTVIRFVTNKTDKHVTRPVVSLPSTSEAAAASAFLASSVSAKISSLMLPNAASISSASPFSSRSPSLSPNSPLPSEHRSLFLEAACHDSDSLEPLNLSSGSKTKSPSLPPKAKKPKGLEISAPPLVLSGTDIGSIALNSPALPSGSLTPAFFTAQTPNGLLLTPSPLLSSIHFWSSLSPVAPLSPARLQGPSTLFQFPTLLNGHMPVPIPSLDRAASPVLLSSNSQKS
Outline: as §1

FEV = molecular target: T7, FEV (Homo sapiens, UniProt Q99581 1-238); conditions: protein: recombinant; tags: N-terminal GST; dsDNA, one strand shown
T7 sequence: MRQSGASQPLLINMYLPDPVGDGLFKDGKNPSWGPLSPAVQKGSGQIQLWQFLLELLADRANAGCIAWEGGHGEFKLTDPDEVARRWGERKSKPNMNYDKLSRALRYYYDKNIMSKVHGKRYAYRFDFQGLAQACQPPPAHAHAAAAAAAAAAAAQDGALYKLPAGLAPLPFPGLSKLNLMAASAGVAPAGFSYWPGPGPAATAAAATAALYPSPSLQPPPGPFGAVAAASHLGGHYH
Outline: as §1

ETV5 = ETV5 (Homo sapiens, UniProt P41161 1-510); conditions: protein: recombinant; tags: N-terminal GST; dsDNA, one strand shown
Outline: as §1

HSF1 = HSF1 (Homo sapiens, UniProt Q00613 1-529); conditions: protein: recombinant; tags: N-terminal GST; chain copies: 3; dsDNA, one strand shown
Outline: as §1

SPIC = molecular target: T8, SPIC (Homo sapiens, UniProt Q8N5J4 1-248); conditions: protein: recombinant; tags: N-terminal GST; dsDNA, one strand shown
T8 sequence: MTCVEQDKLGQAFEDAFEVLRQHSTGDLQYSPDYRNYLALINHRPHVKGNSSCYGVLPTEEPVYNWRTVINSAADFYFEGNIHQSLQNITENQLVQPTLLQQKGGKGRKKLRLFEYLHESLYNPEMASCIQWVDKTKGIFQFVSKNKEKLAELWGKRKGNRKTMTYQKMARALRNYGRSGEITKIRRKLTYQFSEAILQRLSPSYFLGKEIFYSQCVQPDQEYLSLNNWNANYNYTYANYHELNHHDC
Outline: as §1

ELF4 = ELF4 (Homo sapiens, UniProt Q99607 1-663); conditions: protein: recombinant; tags: N-terminal GST; dsDNA, one strand shown
Outline: as §1

ELK4 = molecular target: T9, ELK4 (Homo sapiens, UniProt P28324-2 1-405); conditions: protein: recombinant; tags: N-terminal GST; dsDNA, one strand shown
T9 sequence: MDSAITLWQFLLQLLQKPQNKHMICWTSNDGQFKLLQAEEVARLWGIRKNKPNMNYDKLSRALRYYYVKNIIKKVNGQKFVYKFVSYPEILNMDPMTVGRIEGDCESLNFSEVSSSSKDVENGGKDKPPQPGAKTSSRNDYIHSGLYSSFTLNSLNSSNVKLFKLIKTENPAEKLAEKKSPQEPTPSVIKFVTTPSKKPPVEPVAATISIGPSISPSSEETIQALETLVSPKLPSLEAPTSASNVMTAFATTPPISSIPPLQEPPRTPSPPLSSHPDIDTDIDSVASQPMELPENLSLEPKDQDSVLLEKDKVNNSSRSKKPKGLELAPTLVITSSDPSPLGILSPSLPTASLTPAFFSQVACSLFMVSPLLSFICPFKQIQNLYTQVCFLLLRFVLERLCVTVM
Outline: as §1

ETV2 = molecular target: T10, ETV2 (Homo sapiens, UniProt O00321 1-342); conditions: protein: recombinant; tags: N-terminal GST; dsDNA, one strand shown
T10 sequence: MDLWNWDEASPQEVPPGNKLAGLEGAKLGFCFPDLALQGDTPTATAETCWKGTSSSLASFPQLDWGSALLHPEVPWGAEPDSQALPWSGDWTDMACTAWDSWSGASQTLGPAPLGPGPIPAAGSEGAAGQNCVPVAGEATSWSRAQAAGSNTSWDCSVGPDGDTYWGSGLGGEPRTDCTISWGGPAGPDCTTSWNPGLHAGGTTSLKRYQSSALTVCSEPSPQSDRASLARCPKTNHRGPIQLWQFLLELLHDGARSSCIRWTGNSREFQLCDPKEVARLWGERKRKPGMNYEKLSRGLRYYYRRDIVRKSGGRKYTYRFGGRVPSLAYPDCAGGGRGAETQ
Outline: as §1

ELF3 = molecular target: T11, ELF3 (Homo sapiens, UniProt P78545 1-371); conditions: protein: recombinant; tags: N-terminal GST; dsDNA, one strand shown
T11 sequence: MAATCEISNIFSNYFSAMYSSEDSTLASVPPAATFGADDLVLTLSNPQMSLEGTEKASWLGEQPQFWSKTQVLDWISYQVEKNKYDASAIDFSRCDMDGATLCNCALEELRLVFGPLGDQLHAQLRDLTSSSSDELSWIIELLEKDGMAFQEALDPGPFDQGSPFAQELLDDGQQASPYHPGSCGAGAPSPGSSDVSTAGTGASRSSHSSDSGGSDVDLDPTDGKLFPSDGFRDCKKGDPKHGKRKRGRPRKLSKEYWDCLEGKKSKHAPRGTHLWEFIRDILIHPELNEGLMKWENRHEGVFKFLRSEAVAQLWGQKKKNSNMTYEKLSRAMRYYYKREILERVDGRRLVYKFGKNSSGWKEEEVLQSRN
Outline: as §1

CRX = CRX (Homo sapiens, UniProt O43186 1-299); conditions: protein: recombinant; tags: N-terminal GST; dsDNA, one strand shown
Outline: as §1

ETV1 = ETV1 (Homo sapiens, UniProt P50549 1-477); conditions: protein: recombinant; tags: N-terminal GST; dsDNA, one strand shown
Outline: as §1

Sequence of ELF1 (P32519 whole entry): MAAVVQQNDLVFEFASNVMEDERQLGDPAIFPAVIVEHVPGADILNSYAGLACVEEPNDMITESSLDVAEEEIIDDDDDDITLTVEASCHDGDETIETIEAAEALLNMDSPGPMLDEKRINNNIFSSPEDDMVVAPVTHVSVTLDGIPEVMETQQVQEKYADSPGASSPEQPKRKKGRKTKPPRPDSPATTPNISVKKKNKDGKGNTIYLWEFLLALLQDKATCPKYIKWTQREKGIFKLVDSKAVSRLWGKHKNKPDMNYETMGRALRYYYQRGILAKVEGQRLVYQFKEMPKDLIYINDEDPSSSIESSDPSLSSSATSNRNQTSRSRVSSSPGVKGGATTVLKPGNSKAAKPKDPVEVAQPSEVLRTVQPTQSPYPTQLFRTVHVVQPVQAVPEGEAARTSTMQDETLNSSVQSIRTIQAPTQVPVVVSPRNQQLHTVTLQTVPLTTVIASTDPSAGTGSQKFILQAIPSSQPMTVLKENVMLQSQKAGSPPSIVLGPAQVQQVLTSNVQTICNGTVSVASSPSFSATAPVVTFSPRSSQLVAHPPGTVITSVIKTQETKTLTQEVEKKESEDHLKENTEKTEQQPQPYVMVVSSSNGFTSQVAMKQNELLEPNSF
Sequence of ELF4 (Q99607 whole entry): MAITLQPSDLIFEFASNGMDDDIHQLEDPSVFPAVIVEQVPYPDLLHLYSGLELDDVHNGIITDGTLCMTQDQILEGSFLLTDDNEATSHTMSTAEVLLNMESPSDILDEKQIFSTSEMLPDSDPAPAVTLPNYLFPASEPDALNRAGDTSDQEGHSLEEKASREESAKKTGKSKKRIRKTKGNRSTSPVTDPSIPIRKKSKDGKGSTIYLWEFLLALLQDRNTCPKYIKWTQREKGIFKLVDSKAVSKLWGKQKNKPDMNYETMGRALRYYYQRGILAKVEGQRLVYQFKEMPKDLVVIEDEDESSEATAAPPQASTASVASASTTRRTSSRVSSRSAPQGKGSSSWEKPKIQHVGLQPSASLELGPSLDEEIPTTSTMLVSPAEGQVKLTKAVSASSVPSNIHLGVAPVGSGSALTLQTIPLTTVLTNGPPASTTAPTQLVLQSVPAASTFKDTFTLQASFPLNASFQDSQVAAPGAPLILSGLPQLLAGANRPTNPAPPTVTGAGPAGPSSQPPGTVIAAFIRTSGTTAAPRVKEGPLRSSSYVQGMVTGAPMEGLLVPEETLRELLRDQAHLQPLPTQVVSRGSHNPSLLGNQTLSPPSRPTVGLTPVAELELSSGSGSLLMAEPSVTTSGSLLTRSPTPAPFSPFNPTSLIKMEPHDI
Sequence of ETV1 (P50549 whole entry): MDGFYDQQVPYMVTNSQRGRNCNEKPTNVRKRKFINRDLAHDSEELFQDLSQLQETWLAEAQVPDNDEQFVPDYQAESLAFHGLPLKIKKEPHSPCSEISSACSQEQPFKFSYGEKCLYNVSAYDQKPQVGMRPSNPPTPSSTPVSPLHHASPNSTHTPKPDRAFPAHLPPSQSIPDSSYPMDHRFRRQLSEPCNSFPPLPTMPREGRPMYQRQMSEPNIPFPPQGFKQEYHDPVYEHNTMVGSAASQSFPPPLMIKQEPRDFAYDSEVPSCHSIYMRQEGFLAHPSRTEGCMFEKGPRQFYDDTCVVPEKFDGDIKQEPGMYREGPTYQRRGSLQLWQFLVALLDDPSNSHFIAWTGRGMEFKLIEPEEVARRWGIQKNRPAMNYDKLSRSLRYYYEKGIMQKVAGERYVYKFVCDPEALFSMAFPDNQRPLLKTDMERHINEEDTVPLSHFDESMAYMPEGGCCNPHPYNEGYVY
Sequence of ETV5 (P41161 whole entry): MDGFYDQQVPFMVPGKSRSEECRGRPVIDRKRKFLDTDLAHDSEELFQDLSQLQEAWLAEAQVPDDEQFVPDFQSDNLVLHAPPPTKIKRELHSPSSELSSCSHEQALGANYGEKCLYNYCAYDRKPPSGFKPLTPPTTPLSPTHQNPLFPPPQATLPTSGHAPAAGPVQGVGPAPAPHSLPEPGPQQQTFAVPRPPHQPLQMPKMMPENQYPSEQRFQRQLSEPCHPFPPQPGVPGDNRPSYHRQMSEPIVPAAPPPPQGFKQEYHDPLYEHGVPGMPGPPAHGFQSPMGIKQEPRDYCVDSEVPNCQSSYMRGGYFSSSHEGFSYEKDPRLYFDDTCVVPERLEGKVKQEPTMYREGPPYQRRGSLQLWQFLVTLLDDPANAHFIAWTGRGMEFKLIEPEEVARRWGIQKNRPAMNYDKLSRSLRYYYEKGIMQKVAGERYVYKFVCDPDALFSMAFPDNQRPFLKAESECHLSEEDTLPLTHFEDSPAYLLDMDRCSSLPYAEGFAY
Sequence of HSF1 (Q00613 whole entry): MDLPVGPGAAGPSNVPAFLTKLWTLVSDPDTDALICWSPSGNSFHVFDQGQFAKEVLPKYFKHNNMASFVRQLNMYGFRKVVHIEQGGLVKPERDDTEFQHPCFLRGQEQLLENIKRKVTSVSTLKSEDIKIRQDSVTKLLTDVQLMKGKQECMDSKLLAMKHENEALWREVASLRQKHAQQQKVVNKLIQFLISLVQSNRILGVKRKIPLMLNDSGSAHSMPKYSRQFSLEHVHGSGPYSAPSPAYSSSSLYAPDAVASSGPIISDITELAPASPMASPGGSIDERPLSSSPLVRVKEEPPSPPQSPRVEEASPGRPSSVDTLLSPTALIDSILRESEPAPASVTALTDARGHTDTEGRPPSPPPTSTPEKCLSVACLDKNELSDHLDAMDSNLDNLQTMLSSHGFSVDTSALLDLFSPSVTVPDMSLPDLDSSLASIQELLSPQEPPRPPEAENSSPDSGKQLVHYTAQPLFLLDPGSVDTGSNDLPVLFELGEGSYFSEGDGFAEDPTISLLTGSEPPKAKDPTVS
Sequence of CRX (O43186 whole entry): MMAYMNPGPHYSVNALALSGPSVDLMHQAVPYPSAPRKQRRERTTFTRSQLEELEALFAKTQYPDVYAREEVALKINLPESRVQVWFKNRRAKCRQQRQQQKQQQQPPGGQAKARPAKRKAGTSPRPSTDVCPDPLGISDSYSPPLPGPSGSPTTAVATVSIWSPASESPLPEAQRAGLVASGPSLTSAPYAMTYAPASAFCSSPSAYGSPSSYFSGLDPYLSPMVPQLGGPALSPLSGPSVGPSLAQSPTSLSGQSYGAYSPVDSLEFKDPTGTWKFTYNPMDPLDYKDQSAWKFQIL
Sequence of SPIB (Q01892 whole entry): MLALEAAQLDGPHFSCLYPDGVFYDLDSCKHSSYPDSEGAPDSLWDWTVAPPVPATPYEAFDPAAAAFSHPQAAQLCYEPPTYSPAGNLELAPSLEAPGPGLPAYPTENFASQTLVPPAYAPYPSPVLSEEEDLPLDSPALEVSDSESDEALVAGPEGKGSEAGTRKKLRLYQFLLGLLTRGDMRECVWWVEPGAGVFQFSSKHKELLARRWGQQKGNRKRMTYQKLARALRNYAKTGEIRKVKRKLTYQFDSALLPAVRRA

With ATATCC the binding signal (FLI1) was 2.59 fold enrichment (6-mer frequency, TF over GST control), the binding signal (ELK1) was 2.88 fold enrichment (6-mer frequency, TF over GST control) and the binding signal (GABPA) was 2.45 fold enrichment (6-mer frequency, TF over GST control). For the same sequence, the binding signal (ERG) was 3.33 fold enrichment (6-mer frequency, TF over GST control), the binding signal (ELF1) was 2.56 fold enrichment (6-mer frequency, TF over GST control) and the binding signal (EHF) was 2.58 fold enrichment (6-mer frequency, TF over GST control). For the same sequence, the binding signal (SPI1) was 2.43 fold enrichment (6-mer frequency, TF over GST control), the binding signal (SPIB) was 2.82 fold enrichment (6-mer frequency, TF over GST control) and the binding signal (ELK3) was 2.72 fold enrichment (6-mer frequency, TF over GST control). For the same sequence, the binding signal (FEV) was 5.87 fold enrichment (6-mer frequency, TF over GST control), the binding signal (ETV5) was 2.97 fold enrichment (6-mer frequency, TF over GST control) and the binding signal (HSF1) was 1.31 fold enrichment (6-mer frequency, TF over GST control). For the same sequence, the binding signal (SPIC) was 2.59 fold enrichment (6-mer frequency, TF over GST control), the binding signal (ELF4) was 2.27 fold enrichment (6-mer frequency, TF over GST control) and the binding signal (ELK4) was 2.39 fold enrichment (6-mer frequency, TF over GST control). The binding signal (ETV2) was 2.7 fold enrichment (6-mer frequency, TF over GST control), the binding signal (ELF3) was 2.77 fold enrichment (6-mer frequency, TF over GST control) and the binding signal (CRX) was 1.58 fold enrichment (6-mer frequency, TF over GST control). For the same sequence, the binding signal (ETV1) was 2.72 fold enrichment (6-mer frequency, TF over GST control).
